Sampled rows, rich in hits. Any-hit rate of the full collection: about 8.9%.
KB-3-1 tox = kills parental KB-3-1 adenocarcinoma cells; KB-3-1 viability, CellTiter-Glo ATP luminescence, 72 h; Potency, µM (series often up to 46.1 µM), usual class: cytotoxic; 400,000 compounds, 1.4% hits; note: nearly all actives have a fitted effect of over 60% in size
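Viability of parental KB-3-1 cells, measured by CellTiter-Glo luminescence, followed a 72 h incubation at 37 °C with pinned compounds in phenol-red-free DMEM containing 10% FBS.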
MCF10A rerep = DNA re-replication induction in MCF 10a cells. MCF 10A DNA re-replication, Hoechst nuclear intensity, 48 h. Potency, µM (titrated, usually from 46.1 µM), usual class: activators. 350,000 compounds, 2.9% hits. AID 624296; note: nearly all actives have a fitted effect of over 50% in size
KB-V1 MDR tox = KB-V1 MDR subline cytotoxicity | 400,000 compounds, 3.4% hits | Potency, µM (highest dose often 46.1 µM), most hits filed as cytotoxic | KB-V1 MDR cells viability, CellTiter-Glo, 72 h; note: nearly all actives have a fitted effect of over 60% in size
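KB-V1 MDR subline cells in DMEM (phenol-red free, 10% FBS) exposed to compounds in qHTS concentration series for 72 h at 37 degrees C. Viability read by CellTiter-Glo luminescence; concentration-effect curves fitted after normalization and correction.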
D3 ag = D3 dopamine receptor (human) agonism; P35462; D3R DiscoveRx beta-arrestin cells, luminescence, 90 min; max activation, %; 410,000 compounds, 0.58% hits; AID 652048; in the data active = max activation above about 30%
Target sequence (P35462 whole entry, looked up): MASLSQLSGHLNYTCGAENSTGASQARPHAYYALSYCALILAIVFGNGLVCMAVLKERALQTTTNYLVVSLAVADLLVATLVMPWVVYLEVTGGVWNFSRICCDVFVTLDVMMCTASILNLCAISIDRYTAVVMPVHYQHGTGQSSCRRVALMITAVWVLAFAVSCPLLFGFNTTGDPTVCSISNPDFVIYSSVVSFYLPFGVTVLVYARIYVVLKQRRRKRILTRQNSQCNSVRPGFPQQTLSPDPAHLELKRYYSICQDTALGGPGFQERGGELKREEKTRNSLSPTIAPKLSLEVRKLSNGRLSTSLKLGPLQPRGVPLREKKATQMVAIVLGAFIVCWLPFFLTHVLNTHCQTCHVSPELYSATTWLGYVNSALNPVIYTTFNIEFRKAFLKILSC
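Agonist mode: compounds and dopamine controls were applied to plated cells for 90 min at 37 degrees C after an overnight attachment at 1500 cells/well. Luminescent read-out followed 30 - 60 minutes at room temperature with DiscoveRx detection reagent.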
D3 antag = D3 dopamine receptor (human) antagonism | max response, negative = inhibition, % | 360,000 compounds, 2.5% hits | D3R cells, DiscoveRx beta-arrestin luminescence, antagonist mode; active compounds read low | AID 652054; in the data active = max response below about -50%; inconclusive = no clear call, values can overlap the other calls
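Cells plated overnight at 1500 cells/well, then exposed to library compounds with dopamine controls for 90 minutes at 37 degrees C. DiscoveRx reagent added for 30–60 minutes at room temperature; luminescence read, quantitative HTS format.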
SW480 rereplic = induces DNA re-replication in SW480 colon adenocarcinoma cells. SW480 DNA re-replication, Hoechst DNA content imaging, 48 h. Potency, µM (doses to about 46.1 µM), most hits filed as activators. 340,000 compounds, 1.8% hits. AID 624297; note: nearly all actives have a fitted effect of over 55% in size
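SW480 cells exposed to compounds for 48 hr at 37 C, 5% CO2, then Hoechst-stained 40 min. Nuclear DNA content imaged by fluorescence scanning (405 nm excitation, 500-530 nm emission); re-replication scored as increased high-intensity nuclei.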
Hits are given with their value; . = inactive; ? = inconclusive; / = no result shown; ! = a repeat was not active; [ ] = another dose, or the depositor's remark. Unless noted, calls come from the whole dose curve; as a rule, active = well fitted curve in the direction sought with a large enough effect; inconclusive = small, poorly fitted or top-dose-only effect, or another doubt; inactive = no such curve, though single readings can be large; an effect the other way counts as inactive or inconclusive.

SMILES	KB-3-1 tox	MCF10A rerep	KB-V1 MDR tox	D3 ag	D3 antag	SW480 rereplic
CCc1ccc(CN/C=C/C(=O)c2ccc(Br)cc2)cc1	.	.	.	.	.	.
CCOc1cc(-c2nc3ccccc3s2)ccc1O	.	?	?	.	.	1.84µM
CCOC(=O)C1=C(C)N(C)C(=O)NC1c1cccc([N+](=O)[O-])c1 (centres undefined)	.	?	.	.	.	.
COc1ccc(CCNC(=O)Cn2ccc3c(OC)cccc3c2=O)cc1OC	.	.	.	.	.	.
COc1ccc(NC(=O)N2CCCC(c3ccccc3)C2)cc1 (centres undefined)	.	.	.	33	.	.
CCOc1ccc(N/C(C)=C/C(=O)c2ccc3c(c2)OCCO3)cc1	.	.	.	33	.	.
CCCOC(=O)NC(CC)COC(=O)Nc1cc(C)ccc1C (centres undefined)	.	.	.	.	-87	.[9.22 µM]
O=C(NCC(c1ccco1)N1CCCC1)c1cccc(S(=O)(=O)Nc2ccc(F)cc2)c1 (centres undefined)	.	.	.	.	.	.
CCc1ccccc1N1C(=O)C2CC=CCC2C1=O (centres undefined)	.	.	.	.	.	.
Cc1ncc(C[n+]2csc(CCOP(=O)(O)OP(=O)(O)O)c2C)c(N)n1	/	.	/	.	/	.
Nc1c(C(=O)NCc2ccc(Cl)cc2)sc2nc3c(c(C(F)(F)F)c12)CCC3	.	.	14.6µM	.	.	?
CCOC(=O)Cn1c(=O)oc2cc(S(=O)(=O)N3CCN(c4ccccc4OC)CC3)ccc21	.	/	?	.	/	/
O=S(=O)(Nc1ccc(O)c2ncccc12)c1ccccc1F	.	/	.	/	/	/
COc1ccc(CCNC(=O)c2ccc(CS(=O)(=O)c3ccc(C)cc3)o2)cc1OC	?	.	4.61µM!	.	.	.
CC(=O)N1CCCc2cc(S(=O)(=O)N3CCN(c4ccc(F)cc4)CC3)ccc21	.	/	.	.	/	/
CC1(C)S[C@@H]2[C@H](NC(=O)COc3ccccc3)C(=O)N2[C@H]1C(=O)O	/	.	/	/	/	.
O=C(c1ccc(-c2ccccc2)cc1)c1ccccc1C(=O)N1CCOCC1	.	.	21µM	.	.	.
CN1\C(=C/C=C/C=C/C=[N+](C)C)C(C)(C)c2ccccc21	?	?	8.2µM	.	.	.
CN(C)c1ccc(C#Cc2ccc3cc(CCO)oc(=O)c3c2)cc1	.	12µM	.	.	.	?
CCCCCCCCCC[N+](C)(C)CC/C=C1/c2ccccc2Sc2ccc(Cl)cc21	.	?	.	.	-113.2	.
COc1ccc(NC(=O)CSc2nc(-c3cccs3)cc(C(F)(F)F)n2)cc1Cl	.	/	5.2µM	.	/	/
Cn1c(/C=C/c2ccccc2)nc2ccccc2c1=O	?	?	?	.	.	.
O=C1C(c2ccncc2)N(CCC2=CCCCC2)C(=O)CN1C1CCCCC1 (centres undefined)	.	.	11.2µM	.	.	.
COC(=O)c1sccc1NC(=O)c1cc(-c2ccc(C)cc2C)nc2ccccc12	?	12µM	?	.	.	.
O=C(C1CCCN(S(=O)(=O)c2cccc3nonc23)C1)N1CCC(Cc2ccccc2)CC1 (centres undefined)	?	?	.	.	-53	?
SMILES	KB-3-1 tox	MCF10A rerep	KB-V1 MDR tox	D3 ag	D3 antag	SW480 rereplic
CCOc1ccc(CC(=O)Nc2nnc3n2CCS3)cc1	.	/	?	.	/	/
Cn1c(=O)c2c(nc(NCCOc3ccc(C(C)(C)C)cc3)n2C)n(C)c1=O	.	16.4µM	.	.	.	.
COc1ccccc1/C=C/c1nc2ccccc2s1	.	/	.	/	/	/
Cc1ccc(-n2c(=O)c3c(C)c(C(=O)N(C)C)sc3n(CC(=O)N(C)c3ccccc3)c2=O)cc1C	/	/	/	.	/	/
O=C(Nc1ccc(C2CC2(Cl)Cl)cc1)c1ccccc1Br (centres undefined)	.	?	18.4µM	.	.	.
CCc1nn(CC(=O)Nc2cccc(C(C)=O)c2)c(=O)c2cc3sccc3n12	.	/	.	.	/	/
CCOC(CN=c1nc(N(C)C)ss1)OCC	.	?	?	.	.	?
Clc1ccccc1-c1nnc2sc(-c3ccncc3)nn12	.	.	.	.	.	.
Cc1ccc(NC(=O)CCc2ccccc2)cc1C	.	/	.	.	.	/
Cc1ccc2[nH]c(=O)c3cc(C(=O)N(C)C4CCCCC4)sc3c2c1	.	.	.	.	.	.
CCCC(=O)NCC(c1ccc2c(c1)OCO2)N1CCOCC1 (centres undefined)	/	/	/	.	/	/
COc1ccc(/C=N/NC(=O)c2cccc3ccccc23)c(OC)c1OC	?	15µM	?	.	.	.
COc1ccc(C(CNC(=O)c2cccc(S(=O)(=O)N3CCc4ccccc43)c2)N(C)C)cc1 (centres undefined)	?	?	.	.	?	?
COc1ccc([C@H]2CC(=O)C=C(c3cc(C=O)ccc3OC)C2)cc1	16µM	?	?	.	.	9.2µM
CCN1CCN(CC2CC3C=CC2C3)CC1 (centres undefined)	.	.	.	.	.	.
CCOC(=O)C1=C(C)NC(C)=C(C(=O)OCC)C1C(=O)OCC(=O)NCc1ccccc1	?	.	?	.	.	.
Cc1ccc(S(=O)(=O)NC(CC(C)C)C(=O)NCC(c2ccco2)N2CCCCC2)cc1 (centres undefined)	.	.	?	.	-79	.
CC(CN1CCOCC1)OC(=O)c1ccccc1 (centres undefined)	.	.	.	.	.	.
CCCCCCCCCCCCCCCC(=O)OCC(COP(=O)(O)OCC[N+](C)(C)C)OC(=O)CCCCCCCCCCCCCCC (centres undefined)	/	.	/	/	/	.
Cc1nnc(Sc2cc(NCCCO)c([N+](=O)[O-])c3nonc23)s1	.	.	.	.	-96.8	.
COc1ccccc1OCCNc1nc2c(c(=O)n(C)c(=O)n2C)n1C	.	?	?	.	.	?
COC(=O)c1cc(C)[nH]c2c(C)cc3nc4ccccc4c3c12	.	21µM	?	.	.	?
COc1cccc2c1C(=O)c1c(O)c3c(c(O)c1C2=O)C[C@](O)(C(=O)CO)C[C@@H]3O[C@H]1C[C@H](N)[C@@H](O)[C@H](C)O1	/	.	/	/	/	.
COC(=O)c1cc(NC(=O)c2c(Cl)cnn2C)cc(C(=O)OC)c1	.	.	15µM	.	.	.
Cc1ccc(CNC(=O)c2sc3nc(-c4ccc(F)cc4)ccc3c2N)cc1	.	/	.	.	/	/

Compound activity: PubChem, National Center for Advancing Translational Sciences (NCATS)
